Screening data from PubChem BioAssay.
PrP UTR inh: inhibition of PrP 5' UTR reporter expression; cell-based PrP 5' UTR mRNA reporter, plate reader; actives 0.35% (n = 340,000); inhibition, % (test concentration not listed); in the data active = inhibition above about 52%; also: 0 = median of the neutral control wells
PrPC TRFRET: inhibitors of human cell surface prion protein PrPC, primary screen, cell-based, TR-FRET; Major prion protein (Homo sapiens), P04156; actives 0.43% (n = 370,000); inhibition, % at 13.8 µM; TR-FRET read-out; in the data active = inhibition above about 24%; also: 0% = median of the test wells and 100% = reference compound wells
Vc quorum ag: inducers of Vibrio cholerae quorum light production without autoinducers, primary screen, BH1578 luxS cqsA deficient, single point; actives 0.16% (n = 350,000); V. cholerae BH1578 lux reporter, luminescence, 6 h; activation, % at 18.7 µM; in the data active = activation mostly above about 9.7%, no sharp cut-off
PfHsp40 rescue: rescue of yeast from PfHsp40 toxicity, primary screen, S. cerevisiae, ATP luminescence. S. cerevisiae expressing PfHsp40, growth rescue. growth rescue, % at 12.5 µM. actives 0.68% (n = 340,000). AID 504582, 2011; in the data active = growth rescue above about 28%, passing the limit was not always enough;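 also: yeast W303a lacking pdr1 and pdr3 grown in galactose medium; growth measured after three days at 30 °C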
SARS 3CLpro inh: SARS-CoV 3CLpro protease inhibitors, primary screen, biochemical, quenched FRET | Replicase polyprotein 1ab (Severe acute respiratory syndrome coronavirus), P0C6X7 | recombinant SARS-CoV 3CLpro, quenched FRET peptide cleavage | inhibition, % at 6 µM | actives 0.14% (n = 290,000); in the data active = inhibition above about 12%
PriA SSB inh: inhibitors of Klebsiella pneumoniae PriA binding to SSB C-terminal tail, primary screen, biochemical, AlphaScreen | PriA–SSB C-terminal tail interaction (Klebsiella pneumoniae) | AlphaScreen SSBct-PriA binding, biotinylated peptide | inhibition, % at 33 µM | actives 0.6% (n = 430,000); in the data active = inhibition mostly above about 37%, no sharp cut-off; inactive = mostly below about 20%;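 also: plate controls were negative control peptide for no effect and reference peptide for full effect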
Numbers without * were called inactive; i = inactive; nt = not tested or not shown. Shown are actives, neighbours in structure and some others; about 1.6% of the full set was active somewhere.

SMILES | PrP UTR inh | PrPC TRFRET | Vc quorum ag | PfHsp40 rescue | SARS 3CLpro inh | PriA SSB inh
COCCCNC(=O)CSc1nc2cc(S(=O)(=O)N3CCCCC3)ccc2o1 | -25 | 6 | i | 0 | nt | 46*
COc1ccc(Br)cc1S(=O)(=O)NCCOc1ccc(-c2ccc(F)cc2)nn1 | nt | nt | nt | nt | nt | -3
CCc1ccc(Nc2n[n+](-c3ccccc3)c(-c3ccc(C(=O)O)cc3)s2)cc1 | -9 | -1 | -11 | 1 | -4 | -5
Cc1cc(C)cc(OCC(=O)OC/C(O)=C(\C#N)c2nc3ccccc3[nH]2)c1 | -11 | 19 | 0 | 28* | 1 | 1
O=Nc1c2cc3ccccc3[nH]c-2c2ccccc12 | -82 | -10 | -4 | 54* | nt | 0
O=C(CCSc1ccc2ccccc2n1)NCCc1ccccc1 | nt | nt | nt | nt | nt | -13
O=[N+]([O-])c1ccc(N2CCCCC2)cc1[N+](=O)[O-] | nt | nt | nt | nt | nt | 73*
COc1ccc(OC)c2sc(N3CCN(C(=O)c4ccc5c(c4)CCCC5)CC3)nc12 | nt | nt | nt | nt | nt | 29*
COc1cccc2cc(C(=O)Nc3cnn(CC4COc5ccccc5O4)c3)oc12 (configuration not stated) | nt | nt | nt | nt | nt | 3
COc1ccc(CNC(=O)NC[C@H](O)c2ccc(OC)c(OC)c2)cc1OC | nt | nt | nt | nt | nt | -2
O=C1c2ccccc2-c2onc3c(N4CCN(CCO)CC4)cc(N4CCN(C(=O)c5ccco5)CC4)c1c23 | 4 | -69 | 0 | -2 | -1 | 80*
O=C(CC(=O)c1ccccc1)CS(=O)(=O)c1ccccc1 | -10 | 6 | -1 | 60* | nt | -9
COc1ccc(NC(=O)CSc2n[nH]c(-c3ccccn3)n2)cc1 | -10 | -2 | i | 0 | -3 | 67*
Cc1cc(SCC(=O)NC2CCCCC2)nc2ccccc12 | -3 | 21 | 0 | -1 | 7 | -7
COc1cc(=O)n(-c2ccccc2)cc1C(=O)N[C@H]1CCCc2ccccc21 | nt | nt | nt | nt | nt | -4
CCSc1nsc(NC(=O)Nc2ccccc2F)n1 | -15 | 12 | i | 2 | 3 | -6
Cc1ccc(NC(=O)c2cc(N3C(=O)C=CC3=O)ccc2Cl)cc1C | -10 | 0 | 1 | 294* | -2 | 1
Cc1ccc(S(=O)(=O)Nc2ccccc2NS(=O)(=O)c2ccc(C)cc2)cc1 | nt | 9 | nt | nt | nt | nt
COc1ccc(-c2cccc(NC(=O)c3ccc(C)c([N+](=O)[O-])c3)c2)nn1 | nt | nt | nt | nt | nt | 8
Nc1ccc(SCc2nc3cccc4c3n2CCC4)cc1 | -16 | 9 | 1 | 2 | 2 | 44*
CCOc1ccccc1NC(=O)CSc1nccn1-c1ccc(C(=O)NCc2cccs2)cc1 | nt | nt | nt | nt | nt | 40*
COc1cc2c(cc1OC)CN(C(=O)C1CCCN1c1nc3ccccc3o1)CC2 (configuration not stated) | nt | nt | nt | nt | nt | -16
COc1cccc(-n2c(SCc3ccccn3)nc3c(c2=O)SCC3)c1 | -14 | 0 | i | 62* | -1 | 9
COc1cccc(-n2c(SCc3cccnc3)nc3c(c2=O)SCC3)c1 | nt | nt | nt | nt | nt | 2
Cc1ccc(C(c2ccc(C)o2)c2cccc([N+](=O)[O-])c2O)o1 | -21 | -7 | i | 1 | 5 | 45*
SMILES | PrP UTR inh | PrPC TRFRET | Vc quorum ag | PfHsp40 rescue | SARS 3CLpro inh | PriA SSB inh
Cn1c(SCc2ccccc2)nnc1-c1ccc2c(c1)OCO2 | -30 | -2 | -1 | 0 | -3 | -8
O=C(Nc1ccc(C2=NCCN2)cc1)c1ccc(C(=O)Nc2ccc(C3=NCCN3)cc2)c([N+](=O)[O-])c1 | -10 | -47 | i | 125* | -13 | 8
Cc1ccccc1N=Nc1ccc(O)c2ncccc12 | 20 | 5 | -1 | -1 | 6 | 57
CCOC(=O)c1ccc(Nc2nc(C)cc(N)n2)cc1 | nt | nt | nt | nt | nt | -9
Cc1ccc2[nH]c3c(c2c1)CN(C(=O)CN1CCN(C(=O)c2ccco2)CC1)CC3 | nt | -12 | nt | nt | 9 | nt
O=C(CNS(=O)(=O)CCc1ccccc1)N1CCOC(c2ccccc2)C1 (configuration not stated) | nt | nt | nt | nt | nt | -7
NCCOc1ccccc1OCCN | -11 | -2 | 0 | 0 | 0 | 1
CC(=NN1CCN(Cc2ccc(Cl)cc2)CC1)c1ccc([N+](=O)[O-])cc1 | nt | nt | nt | nt | nt | 44*
Cc1nc2ccc(C(=O)Nc3ccccc3Cl)cc2s1 | -45 | -1 | i | 77* | 1 | -12
OCC1(CO)COC(c2ccccc2)=N1 | -23 | -5 | 0 | 0 | -1 | -11
CN(c1ccccc1)S(=O)(=O)c1ccc(NC(=S)NC(=O)/C=C/c2cccs2)cc1 | nt | nt | nt | nt | nt | -14
O=C(NCCn1ccn2nccc12)c1cc(-c2ccccc2)on1 | nt | nt | nt | nt | nt | -9
O=C(CSc1nnc(CNC(=O)c2c(F)cccc2F)o1)Nc1ccc(Br)cc1 | nt | nt | nt | nt | nt | 0
O=C(Nc1nc2c(s1)CCCC2)C1CCN(c2ccc(-n3cccn3)nn2)CC1 | nt | nt | nt | nt | nt | 48*
NC(=O)C1CCN(C2CC(=O)N(c3cccc(F)c3)C2=O)CC1 (configuration not stated) | -12 | 0 | 5 | 6 | 3 | -15
Cc1ccc(NC(=O)[C@@H](NC(=O)N2C[C@H]3C[C@H](C2)c2cccc(=O)n2C3)C(C)C)cc1 | nt | nt | nt | nt | nt | -10
NNc1ccc2c(C(F)(F)F)cc(C(F)(F)F)nc2n1 | -23 | -5 | 1 | -1 | 1 | 10
Cc1ccc(NC(=O)C(NC2CCCc3ccccc32)c2ccccc2)c([N+](=O)[O-])c1 (configuration not stated) | -9 | -3 | i | 1 | 1 | 46*
N#Cc1c(=O)c2nc(NCCCO)ncc2n2c(=O)c3ccccc3[nH]c12 | -22 | -15 | 0 | 83* | 0 | 3
CCOc1ccc(NS(=O)(=O)c2cnc(Cl)c(Cl)c2)cc1 | -19 | -1 | 4 | 88* | 0 | -24
O=C(OCc1nc2ccccc2s1)c1ccc(Cc2ccccc2)cc1 | nt | nt | nt | nt | nt | -12
O=C(CSc1nc(-c2ccccc2)c(-c2ccccc2)[nH]1)NCc1ccco1 | -15 | 10 | -1 | 0 | -2 | 42*
Cn1cc(C(c2ccccn2)c2cn(C)c3ccccc23)c2ccccc21 | -13 | 11 | i | 2 | 6 | 50*
O=C(c1ccccc1)c1ccc(Cn2cc(-c3ccccc3)nn2)cc1 | -26 | 12 | 0 | 723* | -1 | -16
O=C(O)c1ccc(N/N=C/c2ccc(F)c(F)c2)cc1 | -53 | 17 | 0 | 147* | 3 | nt
O=S(=O)(O)c1cc(O)c(N=Nc2ccc(O)cc2O)c2ccccc12 | -6 | -64 | i | 21 | nt | 87*
C/C=C/C(=O)Nc1cc(C)nn1-c1nc2c(c(=O)[nH]1)CCC2 | nt | nt | nt | nt | nt | 23
COc1ccc(C(=O)c2c(C(F)(F)F)oc3c2C(=O)c2ccccc2C3=O)cc1OC | -1 | -2 | 0 | 60* | 7 | 49
